Common to all, as to assay type: functional
In assay [1] the target is Solute carrier family 2, facilitated glucose transporter member 1 (Homo sapiens) (UniProt P11166). The assay is described as follows: ST_JUDE_LEISH: Cytotoxicity at 2uM final concentration against transgenic Leishmania Mexicana promastigotes LmGLUT1 that are glucose transport deficient and complemented with the human glucose transporter GLUT1. Activity is measured by DNA content using SYBR green in vitro.

Assay [2] deals with Hexose transporter 1 (Plasmodium falciparum) (UniProt O97467). In words: ST_JUDE_LEISH: Cytotoxicity at 2uM final concentration against transgenic Leishmania Mexicana promastigotes LmPfHT that are glucose transport deficient and complemented with the Plasmodium falciparum hexose transporter. Activity is measured by DNA content using SYBR green in vitro.
The target of assay [3] is Glucose transporter (Leishmania mexicana) (UniProt O61059). The assay is described as follows: ST_JUDE_LEISH: Cytotoxicity at 2uM final concentration against transgenic Leishmania Mexicana promastigotes LmGT2 that are glucose transport deficient and complemented with the L. Mexicana glucose transporter 2. Activity is measured by DNA content using SYBR green in vitro.

Chain of Solute carrier family 2, facilitated glucose transporter member 1 (Homo sapiens) (P11166 whole entry): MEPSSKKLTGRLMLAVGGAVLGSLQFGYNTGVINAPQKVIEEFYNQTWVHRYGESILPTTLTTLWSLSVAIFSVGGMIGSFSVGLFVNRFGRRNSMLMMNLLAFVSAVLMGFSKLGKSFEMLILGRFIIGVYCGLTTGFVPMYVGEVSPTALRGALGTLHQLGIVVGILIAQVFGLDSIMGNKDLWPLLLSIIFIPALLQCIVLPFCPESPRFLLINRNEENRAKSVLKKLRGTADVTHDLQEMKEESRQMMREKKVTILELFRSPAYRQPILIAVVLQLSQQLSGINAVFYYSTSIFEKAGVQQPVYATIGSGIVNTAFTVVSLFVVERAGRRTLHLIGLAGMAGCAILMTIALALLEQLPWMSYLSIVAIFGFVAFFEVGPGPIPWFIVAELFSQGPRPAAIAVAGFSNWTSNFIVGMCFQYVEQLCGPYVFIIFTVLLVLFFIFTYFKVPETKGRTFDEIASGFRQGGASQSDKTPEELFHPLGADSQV

Take `Cn1nccc1C(=O)NCCNCc1cccc(-c2cccc(-c3nc4cc(C(F)(F)F)ccc4[nH]3)c2)c1`: the inhibition is 2.84% in assay [1], 1.83% in assay [2] and 0.31% in assay [3].

For the molecule `CCC(=O)N(c1ccccc1)C1CCN(CCCC(NC(=O)Nc2cc(C(F)(F)F)cc(C(F)(F)F)c2)c2ccc(Cl)c(Cl)c2)CC1` (stereo not drawn), the inhibition was -1.01% in assay [1], 0.47% in assay [2] and 0.22% in assay [3].

On to `CC1(C)N=C(N)N=C(N)N1c1ccccc1`, for which the inhibition was determined as 3.26% in assay [1], 3.47% in assay [2] and 1.32% in assay [3].

Consider `CN(CCS(C)(=O)=O)Cc1ccc(-c2ccc3ncnc(Nc4ccc(OCc5cccc(F)c5)c(Cl)c4)c3c2)o1`, for which the values for the inhibition in assay [1], in assay [2] and in assay [3] were 2.97%, 0.92% and -0.85%, respectively.

For the molecule `COc1ccc2oc(=O)c(C#N)c(O)c2c1`, the inhibition in assay [1] is -0.47%; in assay [2] it was -0.32%; in assay [3] it was 0.54%.

In the case of `CCOc1c(N2CCN(CCCCNC(=O)c3ccc(NC(=O)c4ccc(Cl)cc4)cc3)CC2)ccc2ccccc12`, the inhibition in assay [1] is 0.72%; in assay [2] it was 0.48%; in assay [3], 0.9%.

In the case of `N#CC(c1ccc(Br)cc1)c1ccc2c(C(F)(F)F)cc(C(F)(F)F)nc2n1` (stereo not drawn), the inhibition came to 4.94% in assay [1], 4.44% in assay [2] and 0.48% in assay [3].

For `COC(=O)c1cc(C(O)CNC(C)CCc2cccc(F)c2)ccc1O` (stereo not drawn), the figures for the inhibition in assay [1], in assay [2] and in assay [3] were 2.72%, 2.7% and 2.89%, respectively.

As to `Fc1cc(Cl)ccc1Nc1ccnc2cc(I)ccc12`, the results for the inhibition in assay [1], in assay [2] and in assay [3] were 2.92%, 5.41% and 3.25%, respectively.

For the molecule `CCOc1cc(Cl)c(C(C)NC(=O)c2ccccc2)cc1OCC` (stereo not drawn), the inhibition in assay [1] worked out at 1.69%; in assay [2] it was 3.65%; in assay [3], 3.01%.

As for `Oc1ccc(Cl)cc1CN1CCC2(CCCN(CC3CCC3)C2)C1` (stereo not drawn), the inhibition in assay [1] is -3%; in assay [2] it was -0.63%; in assay [3] it was 1.23%.

In the case of `CN1CCN(CC2(Nc3nccc(NCCc4cn(C)c5ccccc45)n3)CCCCC2)CC1`, the figures for the inhibition in assay [1], in assay [2] and in assay [3] were 0.99%, 1.78% and -1.09%, respectively.

Regarding `COc1ccc(Nc2nccc(N3CCC(NC(=O)Nc4cccc(C(C)=O)c4)C3)n2)cc1` (stereo not drawn), the values for the inhibition in assay [1], in assay [2] and in assay [3] were -3.73%, 0.98% and 3.49%, respectively.

Regarding `O=C(CSc1nccn1Cc1ccco1)Nc1cc(C(F)(F)F)ccc1Cl`, the inhibition was 13.1% in assay [1], 10.5% in assay [2] and 9.28% in assay [3].

Take `CCOC(=O)C(NC(=O)c1ccc([N+](=O)[O-])o1)C(C)C` (stereo not drawn): the values for the inhibition in assay [1], in assay [2] and in assay [3] were -1.7%, -1.51% and -2.33%, respectively.

With `Cc1cc2nc(-c3ccc(OCC(=O)NCc4ccc(C(C)(C)C)cc4)cc3)[nH]c2cc1C`, the inhibition in assay [1] stood at 6.86%; in assay [2] it was 7.11%; in assay [3], 6.35%.

As for `COc1cc(NC(=O)c2ccc(-c3ccc(C(C)=O)cc3)s2)ccc1OCCN1CCCC1`, the inhibition in assay [1] is 0.3%; in assay [2], -0.14%; in assay [3] it was 1.4%.

Regarding `CCOC(=O)c1cn(CC)c2cc(F)c(OC3CC4CCC3(C)C4(C)C)cc2c1=O` (stereo not drawn), the values for the inhibition in assay [1], in assay [2] and in assay [3] were -1.86%, -1.79% and -3.18%, respectively.

Turning to `CC(C)(C)C(=O)Nc1ccc(N2CCN(C(c3ccccc3)c3ccccc3)CC2)c(Cl)c1`, the inhibition in assay [1] stood at 8.85%; in assay [2], 7.04%; in assay [3] it was 4.93%.

For the molecule `COc1ccc(O)c(C(=O)c2cc(C(=O)NCCc3ccccc3)c(=O)n(CCc3ccccc3)c2)c1`, the figures for the inhibition in assay [1], in assay [2] and in assay [3] were 4.48%, 3.07% and 5.64%, respectively.

For the molecule `CCc1ccc(C2=Nn3c(nnc3-c3cccs3)SC2)cc1`, the inhibition was 2.35% in assay [1], 1.1% in assay [2] and -0.08% in assay [3].

As for `NC1CCCN(Cc2cccc(-c3cccc(-c4nc5ccccc5[nH]4)c3)c2)C1` (stereo not drawn), the inhibition was determined as 8.27% in assay [1], 6.48% in assay [2] and 5.75% in assay [3].

Turning to `COc1cc2c(OC)cccc2cc1CNCCCCCCNCc1cc2cccc(OC)c2cc1OC`, the inhibition in assay [1] is 0.11%; in assay [2], 6.08%; in assay [3] it was -0.11%.

For the molecule `CS(=O)(=O)c1ccc(CNCc2cccc(-c3cccc(-c4nc5cc(C(F)(F)F)ccc5[nH]4)c3)c2)cc1`, the inhibition came out at 5.54% in assay [1], 5.92% in assay [2] and 3.97% in assay [3].

For `CNCCCn1c(N(C)C)nc2cc(-n3cnc4cc(-c5ccc(Cl)cc5)sc4c3=O)ccc21`, the inhibition in assay [1] came out at 3.3%; in assay [2], 3.48%; in assay [3], 3.76%.

With `CCCCCCNC(=O)C1Cc2c([nH]c3ccc(C)cc23)C2(CCN(Cc3ccccc3)CC2)N1` (stereo not drawn), the inhibition in assay [1] was 0.98%; in assay [2] it was 0.07%; in assay [3] it was 1.33%.

Consider `CCCc1nc2c(N3CC(NC(=O)/C=C/c4ccccc4)C3)cccc2n1C1CC1`, for which the inhibition in assay [1] was found to be 9%; in assay [2], 7.28%; in assay [3], 8.19%.

Consider `O=C(NC1CCN(Cc2ccc3c(c2)OCCO3)CC1)c1ccc(-c2cccc(C(F)(F)F)c2)s1`, for which the inhibition in assay [1] came to 3.14%; in assay [2] it was 1.52%; in assay [3], 2.57%.

As for `Cc1ccc2c(c1)c(C1CCN(C(=O)c3ccc([N+](=O)[O-])o3)CC1)cn2C`, the values for the inhibition in assay [1], in assay [2] and in assay [3] were 8.36%, 9.14% and 4.16%, respectively.

As for `COc1ccc(CNCc2ccc(F)cc2)cc1-c1cccc(S(=O)(=O)NCCN2CCCC2)c1`, the values for the inhibition in assay [1], in assay [2] and in assay [3] were 0.82%, 0.14% and 1.01%, respectively.

For `COc1ccc(CNC(=O)NC2CCN(c3ccnc(Nc4cc(OC)c(OC)c(OC)c4)n3)C2)cc1` (stereo not drawn), the inhibition was 1.55% in assay [1], 5.45% in assay [2] and -1.15% in assay [3].

As for `O=C(NCCCN1CCN(c2cccc(Cl)c2)CC1)c1ccc(-c2nc3cc(Cl)c(Cl)cc3[nH]2)cc1`, the figures for the inhibition in assay [1], in assay [2] and in assay [3] were 11.3%, 8.6% and 13.7%, respectively.

As for `COc1cc2nc(N3CCC(C(N)=O)CC3)nc(NCc3ccccc3)c2cc1OC`, the values for the inhibition in assay [1], in assay [2] and in assay [3] were 3.29%, 1.29% and 0.48%, respectively.

Regarding `CC1CN(c2cnn(Cc3ccc(NC(=O)Nc4cccc(C(F)(F)F)c4)cc3)c(=O)c2Cl)CC(C)N1` (stereo not drawn), the inhibition in assay [1] was 3.97%; in assay [2] it was 3.35%; in assay [3], -1.12%.

`CNC(=N)c1ccc(NC(=O)c2ccc(C(=O)Nc3ccc(C(=N)NC)cc3)cc2)cc1`: the inhibition stood at 1.44% in assay [1], 2.97% in assay [2] and 1.84% in assay [3].

In the case of `CC(C)COc1ccc(Cl)cc1Cc1ccc(-c2nc3ccc(Br)cc3[nH]2)o1`, the inhibition in assay [1] was found to be 5.75%; in assay [2] it was 5.74%; in assay [3] it was 4.95%.

Values taken from ChEMBL document CHEMBL3433997, “St. Jude Leishmania screening dataset” (2016).
